Most compounds without a hit are left out; they make up all but 7.3% or so of the library.
NPC1 promoter act: NPC1 promoter activation. Huh7 NPC1 promoter luciferase reporter, 24 h. Potency, µM (titrated, usually from 9.22 µM), inactives show top-dose activation, usual class: activators. hit rate 2.4% among 320,000; also: % of control where 0% means no effect; nearly all actives have a fitted effect of over 60% in size
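Stable NPC1-promoter luciferase Huh7 line; cpd (DMSO) 24 h, 37 °C, 5% CO2; Amplite luciferase reagent 10 min RT; luminescence readout. qHTS format.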
Rab9 promoter act: Rab9 promoter activation; Huh7 Rab9 promoter-luciferase reporter, luminescence, 24 h; Potency, µM (doses to about 9.22 µM), without a hit: at the highest dose activation, negative = inhibition, actives largely listed as activators; hit rate 2.8% among 320,000; also: % of control where 0% means no effect; nearly all actives have a fitted effect of over 60% in size
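Cells were plated at 1500 per well in reduced-serum medium with 10% FBS and left 2 h. Compound in DMSO was then added for 24 h at 37 °C. Reporter signal was read by luminescence after 10 min with luciferase detection reagent.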
SMN2 splice up: increases expression of the SMN2 splice variant | HEK293 SMN2-luciferase splicing reporter, luminescence, 30-36 h | Potency, µM (titrated, usually from 46.1 µM), for the others: at the top dose activity change, positive = activation, most hits filed as activators | hit rate 2.8% among 210,000; also: % of control where 0% means no effect; nearly all actives have a fitted effect of over 55% in size
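HEK293 cells carry an SMN2 […]–luciferase reporter in which exon 7 inclusion puts luciferase in frame. Cells were plated 10-12 h before compound addition, then incubated 30-36 h at 37C. ONE-Glo luminescence was read; sodium butyrate at 4.5 mM final served as control.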
FLuc counter: counter-screen for miR-21 project: firefly luciferase inhibitors or activators | P08659 | purified FLuc, Km substrates, luminescence inhibition | Potency, µM (series often up to 57.5 µM), inactives show top-dose activity change, negative = inhibition, actives largely listed as inhibitors | hit rate 6.9% among 360,000 | AID 588342;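 also: plate controls were vehicle for no effect and reference inhibitor for full effect; nearly all actives have a fitted effect of over 55% in size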
Target sequence (P08659 whole entry, looked up): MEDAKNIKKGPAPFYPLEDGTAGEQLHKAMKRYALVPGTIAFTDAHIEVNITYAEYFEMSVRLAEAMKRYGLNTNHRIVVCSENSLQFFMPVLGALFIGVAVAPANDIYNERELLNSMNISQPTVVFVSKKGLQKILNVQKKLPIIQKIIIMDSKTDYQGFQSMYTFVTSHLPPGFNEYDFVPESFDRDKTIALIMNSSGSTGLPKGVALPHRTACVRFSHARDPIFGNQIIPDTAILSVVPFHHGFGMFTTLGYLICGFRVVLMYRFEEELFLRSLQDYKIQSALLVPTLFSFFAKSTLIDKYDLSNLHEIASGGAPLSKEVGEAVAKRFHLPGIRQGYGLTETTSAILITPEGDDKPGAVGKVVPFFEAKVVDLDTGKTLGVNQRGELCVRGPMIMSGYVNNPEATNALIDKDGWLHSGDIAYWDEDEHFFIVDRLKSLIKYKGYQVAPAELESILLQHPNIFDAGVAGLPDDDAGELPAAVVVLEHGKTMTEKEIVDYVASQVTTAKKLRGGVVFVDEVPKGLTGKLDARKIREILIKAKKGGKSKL
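Purified P. pyralis luciferase, 10 nM final, with Km-level 10 uM D-luciferin and 10 uM ATP in 50 mM Tris acetate pH 7.5, 10 mM Mg acetate, 0.01% Tween-20, 0.05% BSA; 6-point qHTS titration about 60 µM downward; luminescence read.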
KinaseGlo FLuc: blocks Kinase-Glo luciferase, a counter-screen artifact. Q27757. Kinase-Glo luciferase, ATP luminescence, 8 min. Potency, µM (series often up to 38.3 µM), for inactives: at the highest dose activity change, negative = inhibition, usual class: inhibitors. hit rate 0.28% among 200,000; also: % is scaled to controls: 0 for no effect and ±100 for the full control effect; nearly all actives have a fitted effect of over 60% in size
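Substrate mix (final 50 mM imidazole pH 7.2, 50 mM KCl, 7 mM MgCl2, 10 uM ATP, 0.01% Tween 20, 0.05% BSA) plus pin-tool compound, then Kinase-Glo detection mix; 8 min ambient, luminescence read.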
Active calls of the source: *; [ ] = another dose, or the depositor's remark. Calls follow the shape of the dose curve; as a rule, active = well fitted curve in the direction sought with a large enough effect; inconclusive = small, poorly fitted or top-dose-only effect, or another doubt; inactive = no such curve, though single readings can be large; an effect the other way counts as inactive or inconclusive. Potency is read from the fitted curve at half-maximal effect.

Results for Cc1ccc2nc(CN3CCN(C(=O)Nc4cccc(C)c4C)CC3)oc2c1 ?
FLuc counter: 0%

Results for C=C1C[C@@]23CC[C@H]4[C@@](C)(CCC[C@@]4(C)C(=O)O)[C@@H]2CC[C@]1(O)C3 ?
NPC1 promoter act: -2%[46.1 µM]; Rab9 promoter act: -5%[46.1 µM]

Results for COc1cc(/C=C/C(=O)c2ccc(Cl)s2)cc(OC)c1O ?
NPC1 promoter act: -2%; Rab9 promoter act: -4%; SMN2 splice up: -26%; FLuc counter: inconclusive; KinaseGlo FLuc: 2%

How did CN(C)c1ccc(C2=NOC(CN3C(=O)c4ccccc4S3(=O)=O)C2)cc1 (centres undefined) do in these assays?
NPC1 promoter act: 3.2µM*; Rab9 promoter act: 0.63µM*; SMN2 splice up: 13µM*; FLuc counter: 3µM*; KinaseGlo FLuc: -2%

What do the screens show for `O=C(NCc1ccco1)c1ccc(CS(=O)(=O)Cc2ccc(Cl)cc2)o1`?
NPC1 promoter act: -3%; Rab9 promoter act: 9%; SMN2 splice up: -22%; FLuc counter: 2%; KinaseGlo FLuc: 1%

What do the screens show for `CCOc1cccc(/C=C2\NC(=S)N(c3ccccc3)C2=O)c1O`?
NPC1 promoter act: 1%; Rab9 promoter act: inconclusive; FLuc counter: 5.4µM*

What do the screens show for `COc1cccc(C(=O)Nc2cccc(C(=O)NC3=NN(c4c(Cl)cc(Cl)cc4Cl)C(=O)C3)c2)c1`?
NPC1 promoter act: -2%; Rab9 promoter act: 17%; SMN2 splice up: 9%; FLuc counter: 9.5µM*; KinaseGlo FLuc: -2%

Results for O=C(Nc1ccc(-c2n[nH]c(=S)o2)cc1)c1ccccc1Br ?
NPC1 promoter act: 4%; Rab9 promoter act: -1%; FLuc counter: 15µM*

How did COc1cccc(NC(=S)N2CCC(c3ccc(C)cc3)C2)c1 (centres undefined) do in these assays?
NPC1 promoter act: 29%; Rab9 promoter act: inconclusive; FLuc counter: 13µM*

Results for COc1ccc2c(CNCc3ccco3)c(C(=O)O)n(Cc3ccc(F)cc3Cl)c2c1 ?
FLuc counter: 7%

What do the screens show for `O=C(O)c1cc(=O)[nH]c(SCc2ccccc2)n1`?
SMN2 splice up: 2%[9.22 µM]; KinaseGlo FLuc: -4%[7.66 µM]

How did COc1ccc(NS(=O)(=O)c2cccc(NC(=O)COc3ccc(OC)cc3)c2)cc1 do in these assays?
NPC1 promoter act: 12%; Rab9 promoter act: -7%; FLuc counter: 17µM*

Results for CCCCN(C)S(=O)(=O)c1ccc(NC2=NS(=O)(=O)c3ccccc32)cc1 ?
SMN2 splice up: -17%; FLuc counter: 5%

How did COc1ccc(NC(=O)c2oc3ccccc3c2NC(=O)c2ccco2)cc1 do in these assays?
NPC1 promoter act: -2%; Rab9 promoter act: -5%; SMN2 splice up: -2%; FLuc counter: 13µM*; KinaseGlo FLuc: 0%

How did COc1ccccc1C(=O)N(Cc1nc(-c2cccc(C)c2)no1)C(C)C do in these assays?
SMN2 splice up: -26%; FLuc counter: -1%

Results for O=C(O)c1ccccc1NC(=S)NC(=O)c1sc2ccccc2c1Cl ?
NPC1 promoter act: 15%; Rab9 promoter act: 25%; SMN2 splice up: 26%; FLuc counter: 24µM*; KinaseGlo FLuc: -2%

How did COc1cc(OC)c(NC(=O)c2oc3ccc4c(c3c2C)C(=O)CC(C)(C)O4)cc1Cl do in these assays?
FLuc counter: 5.4µM*

Results for O=C(N/N=C/c1ccc(O)c(O)c1O)/C(=C/c1ccc([N+](=O)[O-])cc1)NC(=O)c1ccccc1 ?
NPC1 promoter act: -3%; Rab9 promoter act: -9%; SMN2 splice up: 1%; FLuc counter: 11µM*; KinaseGlo FLuc: -3%

How did C=CCn1cccc(C(=O)Nc2ccc(C)c(Cl)c2)c1=O do in these assays?
NPC1 promoter act: 2.5µM*; Rab9 promoter act: inconclusive; FLuc counter: 9.5µM*

What do the screens show for `Cc1ccc(CNc2ncnc3c2cnn3-c2ccccc2)cc1`?
NPC1 promoter act: 5%; Rab9 promoter act: 16%; SMN2 splice up: -18%; FLuc counter: -12%; KinaseGlo FLuc: 2%

How did COc1ccc(Br)cc1C(=O)Nc1ccc(Cc2ccncc2)cc1 do in these assays?
NPC1 promoter act: 9%; Rab9 promoter act: 1%; SMN2 splice up: -29%; FLuc counter: inconclusive; KinaseGlo FLuc: 0%

Results for CCCCNCc1nc2ccccc2c(=O)[nH]1 ?
NPC1 promoter act: -3%; Rab9 promoter act: 1%; FLuc counter: 1%

What do the screens show for `Cc1csc(NC(=O)c2cccc(C)c2C)n1`?
NPC1 promoter act: 3.2µM*; Rab9 promoter act: 2.8µM*; FLuc counter: 15µM*

What do the screens show for `CCOC(=O)c1c(C)[nH]c(C)c1S(=O)(=O)N1CCN(c2ccc(Cl)cc2)CC1`?
FLuc counter: 4%

What do the screens show for `Cn1ccc(C(=O)OCC(=O)c2ccccc2)n1`?
NPC1 promoter act: 11%; Rab9 promoter act: 21%; FLuc counter: 27µM*

How did Cc1ccc(NC(=O)CCOc2ccccc2)cc1 do in these assays?
NPC1 promoter act: inconclusive; Rab9 promoter act: 3.5µM*; FLuc counter: 13µM*

How did O=C(NCc1ccccc1)c1nn(-c2ccccc2)nc1CO do in these assays?
SMN2 splice up: -36%; FLuc counter: 5%

How did CCCn1ccc2c(OCC(=O)NCc3ccccc3Cl)cccc2c1=O do in these assays?
FLuc counter: -6%

Results for Cc1ccc(NC(=O)CCc2nc(-c3ccccc3F)no2)c(C)c1 ?
SMN2 splice up: 0%; FLuc counter: -2%

Results for COc1cccc(/C=N/n2cnc3ccccc32)c1OC ?
NPC1 promoter act: 2.5µM*; Rab9 promoter act: 2.2µM*; SMN2 splice up: inconclusive; FLuc counter: 4.8µM*; KinaseGlo FLuc: -3%

How did C/C(=N/NC(=O)c1ccccn1)c1ccc(O)cc1 do in these assays?
NPC1 promoter act: 3.5µM*; Rab9 promoter act: 2.8µM*; FLuc counter: 24µM*

What do the screens show for `CC(C)(C)c1ccc(C(=O)CS(=O)(=O)c2ccccc2)cc1`?
NPC1 promoter act: 1.4µM*; Rab9 promoter act: 0.89µM*; SMN2 splice up: 3%; FLuc counter: 2.1µM*; KinaseGlo FLuc: -1%

How did Cc1ccc(OCc2nc(-c3ccc(C(=O)NCCc4ccc(Cl)cc4)cc3)oc2C)cc1 do in these assays?
FLuc counter: 0%
